Consider 39 sequences from PMC5700166.

The target of the test is T1, GST-Nv-NF-kB (Ser allele) (Nematostella vectensis, UniProt A7UNT2 2-411).
T1 sequence: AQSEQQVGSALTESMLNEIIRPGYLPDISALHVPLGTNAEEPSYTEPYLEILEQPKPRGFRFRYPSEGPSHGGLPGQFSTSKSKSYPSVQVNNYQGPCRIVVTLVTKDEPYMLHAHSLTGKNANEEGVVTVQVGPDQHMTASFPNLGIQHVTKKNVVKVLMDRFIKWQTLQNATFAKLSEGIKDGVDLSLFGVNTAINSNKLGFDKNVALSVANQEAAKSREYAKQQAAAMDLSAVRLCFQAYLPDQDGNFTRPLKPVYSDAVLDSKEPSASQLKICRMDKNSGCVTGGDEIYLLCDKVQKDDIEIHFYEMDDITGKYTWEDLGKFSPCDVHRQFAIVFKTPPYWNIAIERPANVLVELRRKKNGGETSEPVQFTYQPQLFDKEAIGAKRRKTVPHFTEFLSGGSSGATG
The experiment in a line: protein-binding microarray (PBM); PBM: ~300 nM protein, 6 mM HEPES pH 7.8, 80 mM KCl, 0.5 mM EDTA, 0.5 mM EGTA, 6% glycerol, 35 ng/ul poly-dIdC, 1% milk, 1 h, room temperature; Ap Aiptasia and Nv Nematostella (sea anemones) / Co Capsaspora / Aq Amphimedon (sponge) / Dm Drosophila / Hu human; RHD is the Rel homology domain; high values mean tight binding. The note with it: dsDNA, one strand shown.
“CCGATTAACATCACAACACCCCCTGATGTTAATCGGGTCTTGATTCGCTTGACGCTGCTG”: the binding signal was determined as 5.01 z-score.
“CCGATTAACATCAAGAAATTTCCTGATGTTAATCGGGTCTTGATTCGCTTGACGCTGCTG” registered a binding signal of 1.55 z-score.
“CCGATTAACATCACGGTGGGAAATGATGTTAATCGGGTCTTGATTCGCTTGACGCTGCTG” gave a binding signal of 2.58 z-score.
The sequence “CCGATTAACATCAGGGGATAAAATGATGTTAATCGGGTCTTGATTCGCTTGACGCTGCTG” returned a binding signal of 6.05 z-score.
The result for “CCGATTAACATCAGGGATTTTCATGATGTTAATCGGGTCTTGATTCGCTTGACGCTGCTG” reads 4.23 z-score.
Sequence “CCGATTAACATCAGGGGAGAACCTGATGTTAATCGGGTCTTGATTCGCTTGACGCTGCTG” showed a binding signal of 5.63 z-score.
In turn, “CCGATTAACATCAGGGATTCCCATGATGTTAATCGGGTCTTGATTCGCTTGACGCTGCTG” returned a binding signal of 3.26 z-score.
Take “CCGATTAACATCAGGACTACCCCTGATGTTAATCGGGTCTTGATTCGCTTGACGCTGCTG”: the binding signal worked out at 1.61 z-score.
Under “CCGATTAACATCAAGGGAATCCCTGATGTTAATCGGGTCTTGATTCGCTTGACGCTGCTG” stands 5.4 z-score; under “CCGATTAACATCAGGGATAACCCTGATGTTAATCGGGTCTTGATTCGCTTGACGCTGCTG”, 1.1 z-score.
On to “CCGATTAACATCAGGGGGTCACCTGATGTTAATCGGGTCTTGATTCGCTTGACGCTGCTG”, for which the binding signal amounted to 2.36 z-score.
As to “CCGATTAACATCAGGAATAACCCTGATGTTAATCGGGTCTTGATTCGCTTGACGCTGCTG”, the binding signal was determined as 1.44 z-score.
Take “CCGATTAACATCAGTACGGGAAATGATGTTAATCGGGTCTTGATTCGCTTGACGCTGCTG”: the binding signal was determined as 2.82 z-score.
Under “CCGATTAACATCAAAAAAAGTACTGATGTTAATCGGGTCTTGATTCGCTTGACGCTGCTG” stands 1.16 z-score.
The result for “CCGATTAACATCAAGGTACCCCCTGATGTTAATCGGGTCTTGATTCGCTTGACGCTGCTG” reads 3.84 z-score; that for “CCGATTAACATCAGGTCGGGAAATGATGTTAATCGGGTCTTGATTCGCTTGACGCTGCTG”, 2.31 z-score; that for “CCGATTAACATCAGGAATTCACCTGATGTTAATCGGGTCTTGATTCGCTTGACGCTGCTG”, 2.04 z-score.
“CCGATTAACATCAAAGAAGCCCCTGATGTTAATCGGGTCTTGATTCGCTTGACGCTGCTG” returned a binding signal of 4.95 z-score.
Under “CCGATTAACATCAGGGGAAGGAATGATGTTAATCGGGTCTTGATTCGCTTGACGCTGCTG” stands 6.09 z-score; under “CCGATTAACATCAGGCTTTCCCATGATGTTAATCGGGTCTTGATTCGCTTGACGCTGCTG”, 1.98 z-score.
On to “CCGATTAACATCAGGGAATACCATGATGTTAATCGGGTCTTGATTCGCTTGACGCTGCTG”, for which the binding signal stood at 2.61 z-score.
In turn, “CCGATTAACATCAACCACCCCCTTGATGTTAATCGGGTCTTGATTCGCTTGACGCTGCTG” yielded a binding signal of 3.4 z-score.
The result for “CCGATTAACATCAGGGGGATGGATGATGTTAATCGGGTCTTGATTCGCTTGACGCTGCTG” reads 4.26 z-score.
In turn, “CCGATTAACATCAAAAATCACCCTGATGTTAATCGGGTCTTGATTCGCTTGACGCTGCTG” showed a binding signal of 3.82 z-score.
Turning to “CCGATTAACATCAGGGAAATTCATGATGTTAATCGGGTCTTGATTCGCTTGACGCTGCTG”, the binding signal was 5.89 z-score.
The result for “CCGATTAACATCACGGGAATCCCTGATGTTAATCGGGTCTTGATTCGCTTGACGCTGCTG” reads 4.38 z-score; that for “CCGATTAACATCAGACTTCCCCATGATGTTAATCGGGTCTTGATTCGCTTGACGCTGCTG”, 6.11 z-score; that for “CCGATTAACATCAGGCCCCCCCCTGATGTTAATCGGGTCTTGATTCGCTTGACGCTGCTG”, 3.9 z-score.
The result for “CCGATTAACATCAGGAAAACACCTGATGTTAATCGGGTCTTGATTCGCTTGACGCTGCTG” reads 3.23 z-score.
Turning to “CCGATTAACATCAAGGAATTTCCTGATGTTAATCGGGTCTTGATTCGCTTGACGCTGCTG”, the binding signal came to 1.22 z-score.
The result for “CCGATTAACATCAGGCAAATCCCTGATGTTAATCGGGTCTTGATTCGCTTGACGCTGCTG” reads 1.09 z-score.
Sequence “CCGATTAACATCAGGGGGGGTACTGATGTTAATCGGGTCTTGATTCGCTTGACGCTGCTG” returned a binding signal of 4.19 z-score.
Under “CCGATTAACATCAAATCACCCCCTGATGTTAATCGGGTCTTGATTCGCTTGACGCTGCTG” stands 5.42 z-score.
“CCGATTAACATCAGGCGTCCCCCTGATGTTAATCGGGTCTTGATTCGCTTGACGCTGCTG” gave a binding signal of 4.71 z-score.
Take “CCGATTAACATCAATGGGAAAATTGATGTTAATCGGGTCTTGATTCGCTTGACGCTGCTG”: the binding signal was found to be 5.32 z-score.
The sequence “CCGATTAACATCAAACAACCCCCTGATGTTAATCGGGTCTTGATTCGCTTGACGCTGCTG” returned a binding signal of 4.83 z-score.
“CCGATTAACATCAAGGTTTTCCCTGATGTTAATCGGGTCTTGATTCGCTTGACGCTGCTG”: the binding signal was found to be 6.21 z-score.
“CCGATTAACATCAGGGCATACCCTGATGTTAATCGGGTCTTGATTCGCTTGACGCTGCTG”: the binding signal was found to be 1.31 z-score.
As for “CCGATTAACATCAATGCACCCCCTGATGTTAATCGGGTCTTGATTCGCTTGACGCTGCTG”, the binding signal came out at 4.37 z-score.
